Compounds with a hit are over-represented: about 2.3% of the library has one in this group of screens.
MCL1 BIM primary: inhibitors of MCL1 binding to BIM-BH3, primary screen, biochemical, fluorescence polarization. Induced myeloid leukemia cell differentiation protein Mcl-1 (Homo sapiens), Q07820. GST-MCL1 / FITC-Bim-BH3 fluorescence polarization. inhibition, % at 10.9 µM. actives 0.68% (n = 320,000). AID 2057, 2009;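 active means inhibition above the mean inhibition of all tested compounds plus 3 SD, set per campaign, cut at about 40% in these data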;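 further: 0% = DMSO wells and 100% = unlabeled Bim-BH3 peptide control; higher means more loss of mP so more displacement of Bim peptide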
Target sequence (Q07820 whole entry, looked up): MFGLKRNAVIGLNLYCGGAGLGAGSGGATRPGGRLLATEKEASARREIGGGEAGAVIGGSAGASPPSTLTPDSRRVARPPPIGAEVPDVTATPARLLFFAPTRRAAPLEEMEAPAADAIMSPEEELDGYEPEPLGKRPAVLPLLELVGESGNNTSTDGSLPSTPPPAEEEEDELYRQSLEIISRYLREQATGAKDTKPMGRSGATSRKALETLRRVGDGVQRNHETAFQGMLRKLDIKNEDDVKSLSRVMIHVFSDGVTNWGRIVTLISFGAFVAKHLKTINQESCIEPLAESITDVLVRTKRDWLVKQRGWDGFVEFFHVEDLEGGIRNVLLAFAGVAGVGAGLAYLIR
Bim-Mcl-1: inhibitors of Bim peptide binding to Mcl-1, primary screen, biochemical, bead-based flow cytometry, multiplex; Induced myeloid leukemia cell differentiation protein Mcl-1 (Homo sapiens), Q07820; Bim peptide-Mcl-1 binding; inhibition, % at 10 µM; actives 0.1% (n = 190,000); AID 1009, 2008; in the data active means inhibition above about 40%;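 further: 0% = no compound tracer wells and 100% = peptide blocker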
GLD-1 RNA inh: GLD-1/TGE RNA complex disruptors, primary screen, biochemical, fluorescence polarization. inhibition, % at 5.96 µM. Female germline-specific tumor suppressor gld-1 (Caenorhabditis elegans), Q17339. actives 0.44% (n = 320,000). purified GLD-1 + fluorescein TGE RNA. AID 2280, 2010;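 active means percent inhibition above a per-plate cutoff, the plate mean of test compounds plus 3 SD, cut at about 30% in these data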;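 further: 0% = DMSO wells with GLD-1 and probe and 100% = wells lacking GLD-1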
Mcl1-Bid inh: Mcl-1/Bid binding inhibitors, primary screen, biochemical, TR-FRET, 1536-well; TR-FRET Mcl-1/Bid-Dy647 peptide binding; Induced myeloid leukemia cell differentiation protein Mcl-1 (Homo sapiens), Q07820; actives 0.97% (n = 220,000); inhibition, % at 21.7 µM; AID 1021, 2008;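 active means compounds that cut the binding signal by more than half at the single screening dose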;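 further: His-tagged Mcl-1 with europium anti-His antibody binding Bid BH3 peptide; 0% = Mcl-1 plus peptide wells and 100% = peptide-only wells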
Mcl1-Noxa inh: Mcl-1/Noxa binding inhibitors, primary screen, biochemical, TR-FRET, 1536-well; Induced myeloid leukemia cell differentiation protein Mcl-1 (Homo sapiens), Q07820; TR-FRET Mcl-1/Noxa peptide binding, 2 h; inhibition, % at 21.7 µM; actives 1.5% (n = 220,000); AID 1022, 2008;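 active means compounds that cut the protein-peptide binding signal by more than 50% relative to plate controls in a single-dose test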;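 further: His-tagged Mcl-1 with rhodamine Noxa BH3 peptide and terbium anti-His antibody; 0% = Mcl-1 plus Noxa peptide wells and 100% = peptide-only wells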
Bcl-xL primary: inhibitors of human Bcl-xL, primary screen, biochemical, fluorescence polarization, HTS; Bcl-2-like protein 1 (Homo sapiens), Q07817; GST-Bcl-xL / FITC-Bim BH3 peptide fluorescence polarization; inhibition, % at 10.9 µM; actives 0.7% (n = 320,000);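 active means inhibition above the mean of all tested compounds plus 3 SD, cutoff set per campaign, cut at about 30% in these data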;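 further: 0% = DMSO wells and 100% = unlabeled Bim-BH3 peptide competitor; inhibitors lower millipolarization by displacing the labeled peptide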
Target sequence (Q07817 whole entry, looked up): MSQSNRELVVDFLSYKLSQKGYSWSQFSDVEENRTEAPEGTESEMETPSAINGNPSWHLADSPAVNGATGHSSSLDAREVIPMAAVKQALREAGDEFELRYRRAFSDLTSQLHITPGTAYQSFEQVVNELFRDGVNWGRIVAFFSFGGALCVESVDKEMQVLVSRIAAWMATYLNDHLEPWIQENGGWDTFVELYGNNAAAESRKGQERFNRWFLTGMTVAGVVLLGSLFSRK
BCLXL inh confirm: Bcl-xL inhibitors blocking Bim BH3 binding, confirmation, counter-screen for MCL1 inhibitor project, biochemical, fluorescence polarization; inhibition, % at 10.9 µM; shares compounds with MCL1 BIM primary; GST-Bcl-xL / FITC-Bim BH3 peptide FP binding; actives 54% (n = 1,700);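 active means inhibition above a cutoff equal to the mean inhibition of all tested compounds plus 3 SD, cut at about 30% in these data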;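 further: 0% = DMSO wells and 100% = unlabeled Bim BH3 control peptide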
MCL1 inh confirm: inhibitors of MCL1 binding to BIM-BH3, confirmation, biochemical, fluorescence polarization, triplicate. AID 2168, 2009. actives 61% (n = 1,700). shares compounds with MCL1 BIM primary. GST-MCL1 / FITC-Bim-BH3 fluorescence polarization. inhibition, % at 10.9 µM;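 active means inhibition above the average of all tested compounds plus 3 SD, cut at about 40% in these data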;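 further: 0% = DMSO wells and 100% = unlabeled Bim-BH3 control peptide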
* hit, by the source's call; · = not tested or not shown; + = active, no number.

SMILES	MCL1 BIM primary	Bim-Mcl-1	GLD-1 RNA inh	Mcl1-Bid inh	Mcl1-Noxa inh	Bcl-xL primary	BCLXL inh confirm	MCL1 inh confirm
O=c1[nH]c(=O)n(-c2cccc(F)c2)c(O)c1/C=C1\C=Nc2ccccc21	199*	·	-19	·	·	160*	154*	177*
CCCN1CCc2cccc3c2[C@H]1Cc1ccc(O)c(O)c1-3	46*	·	15	·	·	32*	54*	85*
CN1CCN(c2ccc3c(c2)S(=O)(=O)c2ccccc2C3=O)CC1	85*	·	8	·	·	74*	63*	84*
N#CCC(=O)NN1Cc2ccccc2C1=N	2	-7	0	0	12	75*	·	·
O=C1NC(=S)N(c2ccc(F)cc2)C(=O)/C1=C/c1ccco1	68*	·	1	·	·	79*	73*	62*
CCOc1ccc(-n2c(O)c(/C=C3\C=Nc4ccccc43)c(=O)[nH]c2=O)cc1	79*	·	-23	·	·	78*	6	-8
CC(C(=O)c1ccc(Cl)cc1Cl)n1cncn1 (stereo not given)	4	·	2	·	·	4	·	·
Cc1cc(N2CCCC2)ccc1C=C(C#N)C#N	180*	2	-70	-6	-15	119*	85*	108*
O=C(O)Cn1cc(/C=C2\C(=O)NC(=O)N(c3ccc(Cl)cc3)C2=O)c2ccccc21	-20	·	-21	·	·	-13	·	·
CCCCCn1c(=O)c(C(=O)NC(C)c2ccccc2)c(O)c2ccccc21 (stereo not given)	5	·	2	·	·	0	·	·
COc1cc(/C=C/[N+](=O)[O-])ccc1O	9	-4	2	-25	51*	7	·	·
COC(=O)C1=Nc2ccccc2/C1=C\c1c(O)n(-c2ccc(OC)cc2)c(=O)[nH]c1=O	-6	1	-4	-27	53*	-3	·	·
COc1ccc(OC)c(-n2c(O)c(/C=C3\C(C)=Nc4ccccc43)c(=O)[nH]c2=O)c1	-19	·	-15	-73	1	-9	·	·
COC(=O)C1C=C2c3cccc4[nH]cc(c34)CC2N(C)C1 (stereo not given)	·	·	·	-36	46	·	·	·
Cc1ccc2c(c1N)C(=O)c1ccccc1C2=O	42*	·	-4	·	·	47*	·	·
COC(=O)C1=C(c2ccc3ccccc3c2)C[C@@H]2CC[C@H]1N2C(=O)N1CCCCC1	-7	·	-2	·	·	-2	·	·
COc1ccc(OC)c(N2C(=O)NC(=O)/C(=C/c3ccc([N+](=O)[O-])s3)C2=O)c1	46*	1	-2	-15	69*	26	76*	108*
CN1C(=O)C(=Cc2cn(CC(=O)N3CCCC3)c3ccccc23)C(=O)N(C)C1=O	-8	·	-5	·	·	0	·	·
CC(C)(C)N1C(=O)NC(=O)/C(=C\c2ccc3c(c2)CCN3CCCCl)C1=O	-14	·	8	-54	24	-9	·	·
O=C1C=C2C=C[C@@H]3CC2(O1)[C@H]1CCCCN31	125*	·	-1	·	·	4	3	4
Cn1cc(/C=C2\C(=O)NC(=O)N(c3ccccc3)C2=O)c2ccccc21	182*	·	-10	·	·	151*	60*	64*
CN1CCN(c2ccc(S(C)(=O)=O)cc2[N+](=O)[O-])CC1	-5	-3	-8	-34	8	-1	·	·
O=c1[nH]c(=O)n(-c2ccccc2)c(O)c1/C=C1/C(c2ccccc2)=Nc2ccccc21	-11	-2	0	-42	30	1	·	·
COC(=O)C1=C(c2ccc(-c3ccccc3)c(F)c2)C[C@@H]2CC[C@H]1N2C(=O)NCCCOC(C)C	-1	·	-2	·	·	4	·	·
COCCCNC(=O)Cn1cc(/C=C2\C(=O)NC(=O)N(c3ccccc3F)C2=O)c2ccccc21	100*	·	-22	·	·	2	117*	133*
SMILES	MCL1 BIM primary	Bim-Mcl-1	GLD-1 RNA inh	Mcl1-Bid inh	Mcl1-Noxa inh	Bcl-xL primary	BCLXL inh confirm	MCL1 inh confirm
O=C(c1ccc2nc(-c3ccco3)c(-c3ccco3)nc2c1)N1CCC2(CC1)OCCO2	69*	4	22	6	78*	52*	34*	39
Clc1ccc(C(c2ccc(Cl)cc2)n2cc[n+](CC(OCc3ccc(Cl)cc3Cl)c3ccc(Cl)cc3Cl)c2)cc1 (stereo not given)	-14	·	-2	·	·	4	·	·
Oc1c(Br)c(Br)c(Br)c(Br)c1Br	73*	·	10	·	·	3	23	55*
CCCCP(=O)(O)c1ccccc1	4	1	3	10	27	0	·	·
O=C(O)c1ccc(-n2c(O)c(/C=C3\C=Nc4ccccc43)c(=O)[nH]c2=O)cc1	-12	·	-17	·	·	0	·	·
COC(=O)C1=C(c2ccc(OC(F)(F)F)cc2)C[C@@H]2CC[C@H]1N2C(=O)NCc1cc(C)oc1C(F)(F)F	3	·	-2	·	·	1	·	·
O=C1NC(=O)N(c2ccc(Cl)cc2)C(=O)/C1=C\c1ccc(Sc2nc3ccccc3[nH]2)o1	74*	4	-8	-2	68*	59*	30	64*
O=C(O)c1cccc2c1NC(C(=O)O)C1CC(Sc3ccccc3[N+](=O)[O-])C(Cl)C21 (stereo not given)	100*	0	14	1	94*	62*	50*	106*
CCCCCCn1c(O)c(C=NCCN2CCCCC2)c(=O)[nH]c1=O	1	0	-4	-15	7	6	·	·
CCn1cc(CN2CCCC(C(=O)c3sccc3C)C2)cn1 (stereo not given)	-2	-1	6	-23	-2	1	·	·
Cc1ccc(S(=O)(=O)N(C)N=O)cc1	2	·	3	·	·	15	·	·
CN1CC=C2C(C#N)=C(N)C(C#N)(C#N)C(c3ccncc3)C2C1 (stereo not given)	164*	8	88*	·	·	136*	37*	50*
